High-throughput results (PubChem)
IDE exosite FP = exo-site inhibitors of human IDE, primary screen, biochemical, fluorescence anisotropy, probe displacement; Insulin-degrading enzyme (Homo sapiens), P14735; purified IDE, FL-6b probe fluorescence polarization; hits give low values; z-score at 20 µM; 17,000 compounds, 6.3% hits;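 active means z-score of -3 or lower, meaning strong loss of probe binding signal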;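 further: His-tagged human IDE residues 42-1019 made in E. coli with 30 nM FL-6b probe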
Target sequence (P14735 42-1019 limits assumed): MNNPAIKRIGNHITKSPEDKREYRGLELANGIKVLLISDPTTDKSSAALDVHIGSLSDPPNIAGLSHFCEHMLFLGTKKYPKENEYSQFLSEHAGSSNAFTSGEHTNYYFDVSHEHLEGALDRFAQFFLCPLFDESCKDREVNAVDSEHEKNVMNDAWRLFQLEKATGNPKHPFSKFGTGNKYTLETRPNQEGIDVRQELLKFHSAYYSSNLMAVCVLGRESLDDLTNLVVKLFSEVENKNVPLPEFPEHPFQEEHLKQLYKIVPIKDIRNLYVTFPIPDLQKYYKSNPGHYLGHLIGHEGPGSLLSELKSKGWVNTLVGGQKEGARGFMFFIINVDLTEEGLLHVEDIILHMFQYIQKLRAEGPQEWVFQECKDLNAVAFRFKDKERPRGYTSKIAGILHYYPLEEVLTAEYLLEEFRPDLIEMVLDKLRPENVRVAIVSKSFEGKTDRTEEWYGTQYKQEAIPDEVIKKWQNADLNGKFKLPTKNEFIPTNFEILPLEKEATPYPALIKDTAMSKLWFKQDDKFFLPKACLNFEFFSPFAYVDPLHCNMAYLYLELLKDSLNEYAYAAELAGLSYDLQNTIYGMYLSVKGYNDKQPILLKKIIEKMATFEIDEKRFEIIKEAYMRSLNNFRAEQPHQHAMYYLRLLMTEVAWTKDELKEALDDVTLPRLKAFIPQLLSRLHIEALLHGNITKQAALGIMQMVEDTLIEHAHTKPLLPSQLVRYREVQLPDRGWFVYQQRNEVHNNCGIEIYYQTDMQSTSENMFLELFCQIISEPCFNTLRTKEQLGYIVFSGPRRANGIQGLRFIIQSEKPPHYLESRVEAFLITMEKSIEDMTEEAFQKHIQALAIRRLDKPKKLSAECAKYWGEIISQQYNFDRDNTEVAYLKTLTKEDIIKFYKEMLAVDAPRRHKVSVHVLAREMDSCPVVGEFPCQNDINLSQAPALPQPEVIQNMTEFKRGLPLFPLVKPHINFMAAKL
* = called active by the depositor; ! = not confirmed by another sample. The entries come from a sample that favours hits as a whole.

SMILES	IDE exosite FP
COc1ccc2c3c([nH]c2c1)[C@@H](CO)N(Cc1cccc(F)c1)CC31CCN(C(C)=O)CC1	-4.2*
COc1ccc(C#Cc2ccc([C@H]3[C@H]4CN(C(=O)c5ccncc5)CCCCN4[C@H]3CO)cc2)cc1	3
CCC(=O)N1CCCCN2[C@@H](CO)[C@H](c3ccc(C#CCOC)cc3)[C@@H]2C1	2.8
O=C(NC[C@H]1N[C@H](CO)[C@H]1c1ccc(-c2ccccc2F)cc1)c1ccccn1	-4.7*
O=C(Nc1cccc(F)c1)N1CC(=O)N2[C@H](CO)[C@H](c3ccc(-c4ccccc4F)cc3)[C@@H]2C1	4.1
CCCNC(=O)Nc1ccc2c(c1)OC[C@@H](C)N(C(=O)C1CCOCC1)C[C@H](C)[C@H](OC)CN(C)C2=O	0.21
O=C(Nc1ccccc1)N1CCCCN2[C@H](CO)[C@H](c3ccc(C#Cc4cccnc4)cc3)[C@@H]2C1	-4.2*
COc1ccc2c3c([nH]c2c1)[C@H](CO)N(Cc1ccc(Cl)cc1)CC31CN(S(C)(=O)=O)C1	-0.77
Cc1ccc(S(=O)(=O)Nc2ccc3c(c2)C(=O)N([C@@H](C)CO)C[C@H](C)[C@H](CN(C)S(=O)(=O)c2cccs2)OCCCC[C@@H](C)O3)cc1	0.086
COCC#Cc1ccc([C@H]2[C@@H](CO)N3CCCCN(C(=O)CN(C)C)C[C@H]23)cc1	1.1
COCC(=O)N1CCC2(CC1)CN(Cc1ccccc1Cl)[C@H](CO)c1[nH]c3cc(OC)ccc3c12	-1.8
COc1ccc(C#Cc2cccc(-c3nc(C(=O)Nc4ccc(-c5ccccc5)cc4)cc4c3[C@@H](CCO)N(S(=O)C(C)(C)C)C4)c2)cc1OC (stereo not given in full)	-0.52
Cc1ccccc1-c1ccc([C@H]2[C@@H](CO)N3CCCCN(C(=O)NC4CCCC4)C[C@@H]23)cc1	-19*
C[C@H]1CN([C@@H](C)CO)C(=O)CCCn2nncc2CO[C@H]1CN(C)Cc1ccc2c(c1)OCCN2C	0.26
CC(C)C(=O)Nc1ccc2c(c1)C(=O)N(C)[C@H]1CC[C@@H](CC(=O)NCCc3ccccc3)O[C@H]1CO2	-0.18
CC(C)[C@@H]1CCc2cnnn2COC[C@@H](Cc2ccccc2)NC1=O	-0.47
COc1ccccc1C#Cc1ccc([C@H]2[C@@H](CO)N3CCCCN(C(=O)C4CCC4)C[C@@H]23)cc1	-7.6*
COCC(=O)N1CCCCN2[C@H](C1)[C@@H](c1ccc(C#Cc3cccnc3)cc1)[C@@H]2CO	-0.14
O=C(c1cccnc1)N1CCCCN2[C@@H](CO)[C@H](c3ccc(C#Cc4cccnc4)cc3)[C@@H]2C1	0.61
CN1C(=O)c2cc(NC(=O)c3cccc(C(F)(F)F)c3)ccc2OC[C@H]2O[C@@H](CC(=O)NCCN3CCCC3)CC[C@H]21	0.27
O=C(Nc1ccc2c(c1)OCO2)N1[C@@H]2CNC[C@H]1C2c1ccc(-c2ccncc2)cc1 (stereo not given in full)	-3.2*!
CC(=O)N1CCCCN2[C@H](C1)[C@@H](c1ccc(-c3cccc(C)c3)cc1)[C@@H]2CO	-14*
O=C(Cc1ccccc1)N1CC(=O)N2[C@H](CO)[C@H](c3ccc(C#CCc4ccccc4)cc3)[C@H]2C1	-4.3*
COc1cccc(-c2ccc3c(c2)[C@@H]2[C@@H](CCN2S(=O)(=O)C2=NC(C)C=N2)[C@H](CO)N3C)c1 (stereo not given in full)	2.4
CO[C@H](C(=O)N(C)C[C@@H]1OCc2ccccc2-c2ccccc2C(=O)N([C@H](C)CO)C[C@H]1C)c1ccccc1	0.23
SMILES	IDE exosite FP
COCC(=O)N1CC(=O)N2[C@H](CO)[C@H](c3ccc(C#Cc4cccnc4)cc3)[C@@H]2C1	-1.3
C[C@H](NC(=O)C[C@@H]1C=C[C@H](NC(=O)c2cccnc2)[C@H](CO)O1)c1ccccc1	0.46
CCC(=O)N1CC(=O)N2[C@H](CO)[C@@H](c3ccc(C#CCc4ccccc4)cc3)[C@H]2C1	0.71
O=S(=O)(c1ccccc1)N1CCCCN2[C@H](CO)[C@@H](c3ccc(C#Cc4ccccc4)cc3)[C@H]2C1	0.73
CCCC#Cc1ccc([C@H]2[C@@H](CO)N(C(C)=O)[C@H]2CN(C)C(=O)C2CC2)cc1	-1.3
C[C@@H]1CN([C@@H](C)CO)C(=O)CCCn2nncc2CO[C@H]1CN(C)C(=O)Nc1ccc2c(c1)OCCO2	-1.1
O=C1CNC[C@@H]2[C@H](c3ccc(-c4ccccc4F)cc3)[C@@H](CO)N12	0.6
CCCC#Cc1cnc2c(c1)C(=O)N([C@@H](C)CO)C[C@@H](C)[C@@H](CN(C)C(=O)Nc1cc(F)ccc1F)O2	-0.044
CCS(=O)(=O)N1CC(=O)N2[C@@H](CO)[C@H](c3ccc(C#CCC4CCCC4)cc3)[C@@H]2C1	0.46
CO[C@@H]1CN(C)C(=O)c2cc(NC(=O)Cc3ccccc3)ccc2OC[C@H](C)N(C(=O)c2ccccc2F)C[C@@H]1C	0.93
CN(C)C(=O)[C@@H]1[C@@H](CO)[C@@H]2Cn3c(ccc(C4=CCCC4)c3=O)[C@H]1N2S(=O)(=O)c1cn(C)cn1	-0.19
CNC[C@@H]1Oc2cc(C#Cc3ccccc3OC)ccc2S(=O)(=O)N([C@H](C)CO)C[C@H]1C	-1.1
O=C(CC1CC1)N1CC(=O)N2[C@H](CO)[C@@H](c3ccc(C#Cc4cccc(F)c4)cc3)[C@@H]2C1	-2.1
O=C(Nc1ccccc1)N1CCCCN2[C@H](CO)[C@H](c3ccc(C#Cc4ccccc4)cc3)[C@@H]2C1	-3.4*
Cc1ccc(-c2ccc([C@H]3[C@H]4CN(C(=O)Cc5ccccn5)CC(=O)N4[C@H]3CO)cc2)cc1	-2.1
COCC#Cc1ccc([C@H]2[C@@H](CO)N3C(=O)CN(C(=O)Nc4cc(F)ccc4F)C[C@H]23)cc1	0.33
Cc1ccccc1-c1ccc([C@H]2[C@H]3CN(C(=O)c4cccnc4)CCCCN3[C@H]2CO)cc1	0.9
Cc1cccc(-c2ccc([C@H]3[C@@H](CO)N4CCCCN(S(=O)(=O)c5ccccc5F)C[C@@H]34)cc2)c1	-0.051
Cc1cccc(-c2ccc([C@H]3[C@H](CO)N4CCCCN(C(=O)c5ccc6c(c5)OCO6)C[C@@H]34)cc2)c1	-2.2
COCC(=O)Nc1ccc2c(c1)C(=O)N(C)C[C@H](OC)[C@H](C)CN(CCc1ccccc1)[C@H](C)CO2	0.9
CO[C@@H]1CC[C@H]2CCOc3ccc(C#N)cc3C(=O)N(C)[C@H](C)C(=O)N(C)C[C@H]1O2	0.87
COc1ccc2c3c(n(C)c2c1)[C@@H](CO)N(C(=O)Nc1ccc(F)cc1)CC31CCN(S(=O)(=O)c2cccc(C)c2)CC1	-1.2
COc1cccc(S(=O)(=O)N2[C@@H]3CNC[C@H]2C3c2ccc(-c3ccccc3C)cc2)c1 (stereo not given in full)	-5.3*
COc1ccccc1-c1ccc([C@H]2[C@H](CO)N3CCCCN(C(=O)c4ccncc4)C[C@@H]23)cc1	-2.5
OC[C@H]1[C@H](c2ccc(C#Cc3ccccc3)cc2)[C@@H]2CN(CC3CCOCC3)CCCCN12	-3.6*
COc1cccc(C#Cc2ccc([C@H]3[C@@H](CO)N(C(=O)C4CC4)[C@H]3C#N)cc2)c1	1
O=C(c1ccncc1)N1CC(=O)N2[C@H](C1)[C@@H](c1ccc(-c3cccnc3)cc1)[C@@H]2CO	-3.2*
CC(C)NC(=O)N1CCCCN2[C@H](CO)[C@H](c3ccc(C4=CCCC4)cc3)[C@@H]2C1	2.9
CCCC#Cc1ccc([C@@H]2[C@H]3CN(S(=O)(=O)Cc4ccccc4)CC(=O)N3[C@H]2CO)cc1	4.6
C[C@@H]1CN([C@H](C)CO)C(=O)c2ccccc2-c2ccccc2CO[C@@H]1CN(C)Cc1ccc2c(c1)OCCN2C	-0.15
